CYP2C9 activ = activators of human CYP2C9; actives 1.4% (n = 96,000); activation factor at 5 µM; recombinant CYP2C9, luciferin-H conversion, luminescence; stronger effect = higher value; factor 1 = untreated enzyme, 0 = blocked;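 active means activation factor of 2 or more for CYP2C9 at a 5 µM dose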
CYP2C19 activ = increases human CYP2C19 enzyme activity. P33261. recombinant CYP2C19, luciferin-H EGE luminescence; stronger effect = higher value; 0 = fully inhibited enzyme, 1 = untreated enzyme. activation factor at 5 µM. 96,000 tested, under 10 active. AID 1025;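 active means activation factor of at least 2 at 5 µM in the primary screen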
CYP2C9 inh = inhibitors of human CYP2C9. P11712. CYP2C9 Supersomes, luciferin-H conversion, luminescence. inhibition, % at 5 µM. actives 20% (n = 96,000);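 active means blocking of liver enzyme CYP2C9 beyond about 50% at 5 µM, limit read from the data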
CYP2C19 inh = inhibitors of human CYP2C19; CYP2C19 Supersomes, luciferin-H EGE luminescence, 30 min; inhibition, % at 5 µM; P33261; AID 778; actives 21% (n = 96,000);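 active means CYP2C19 inhibition above a set limit at 5 µM in the primary screen, cut at about 50% in these data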
Cav3 T inh = human Cav3.2 channel inhibition, primary screen. B-score at 10 µM. Cav3.2-expressing cells, Fluo-4 calcium fluorescence FDSS; stronger effect = lower value. O95180. actives 4% (n = 100,000);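 active means single-dose well whose peak fluorescence ratio is a statistical outlier from its plate by either plate-standardised score or position-corrected B-score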
A number is an active result; - = inactive; . = not tested or not shown. In the library only some 27% were active in any assay of this set; here they are far more common.

SMILES	CYP2C9 activ	CYP2C19 activ	CYP2C9 inh	CYP2C19 inh	Cav3 T inh
O=C(CSc1nnc(-c2ccco2)n1CC1CCCO1)c1ccc(F)cc1 (stereo not drawn)	-	-	-	-	-
COc1ccc(-c2cc(C(=O)N(C)Cc3ccccc3)no2)cc1OC	-	-	50.3	-	-
CCCCC(C(=O)NC(C)(C)C)N(Cc1ccco1)C(=O)c1snc(C(N)=O)c1N (stereo not drawn)	-	-	70	58	-
CCN1C(=O)/C(=C2\SC(=S)N(CCCOC)C2=O)c2ccccc21	-	-	52	-	-
COc1ccc(C2/C(=C(/O)c3ccccc3)C(=O)C(=O)N2CO)cc1 (stereo not drawn)	-	-	-	-	-
COc1ccc2c(c1)sc1nc(-c3ccccc3)cn12	-	-	92.1	82.1	-
COc1ccccc1C(c1nnnn1C(C)(C)C)N1CCCc2ccccc21 (stereo not drawn)	-	-	-	-	.
COC(=O)Cn1c(CCS(=O)(=O)c2ccc(C)c(C)c2)nc2ccccc21	-	-	-	61	-
O=C(CN(Cc1ccccc1F)S(=O)(=O)c1ccc(Cl)cc1)NCCC1=CCCCC1	-	-	-	-	-
C=CCn1c(CSCc2ccc(Cl)cc2)nnc1SCC(=O)NCc1ccccc1	-	-	80.6	86.9	-6.56
CC1(c2ccccc2)NC(=O)N(CC(=O)NC(=O)NC2CCCC2)C1=O (stereo not drawn)	-	-	-	52.6	-
COc1cc2c(cc1OC)CN(C(=O)CSc1nnc(C)s1)CC2	-	-	-	-	-
Cc1nc(N2CCC(C)CC2)c2nnn(Cc3ccccc3)c2n1	.	.	.	.	-
COc1ccc(C)cc1S(=O)(=O)Nc1ccccc1C	-	-	62	85	.
O=C(Cc1ccccc1)NNC(=O)Nc1cccc(Cl)c1	-	-	-	-	-
O=C(CO)N/N=C/c1ccc(Cl)cc1	-	-	-	-	-
COc1ccc(NC(=O)COC(=O)c2cc(OC)c(OC)cc2NC(=O)c2ccco2)cc1OC	-	-	-	-	-
CCn1c(SCC(=O)OCC(=O)N2c3ccccc3NC(=O)C2(C)C)nnc1-c1ccco1	-	-	-	-	-
COc1ccc(C(=O)C2CN(c3ccccc3)CC2c2ccc(Cl)cc2)cc1 (stereo not drawn)	-	-	63	-	-
CCOc1ccc(/C(O)=C2/C(=O)C(=O)N(CCCn3ccnc3)C2c2cccs2)cc1Cl (stereo not drawn)	-	-	70.2	-	-
CN(C)CCNc1nc2c(c(=O)[nH]c(=O)n2C)n1CC(O)COc1ccc(Cl)cc1Cl (stereo not drawn)	-	-	-	-	-
COc1ccccc1Cc1nc(-c2ccc(Br)o2)no1	-	-	-	90	-
O=C(CN1CCC(n2nnc3ccccc32)CC1)Nc1ccc2c(c1)CCC2	-	-	62	68	-
COc1ccc(Br)cc1S(=O)(=O)n1ccnc1C	2.4	-	-	99.1	-
Cc1c(C(=O)NCc2cccnc2)oc2ccccc12	-	-	-	63.6	-
SMILES	CYP2C9 activ	CYP2C19 activ	CYP2C9 inh	CYP2C19 inh	Cav3 T inh
NC(=O)c1ccc(C(F)(F)F)n(Cc2ccccc2Cl)c1=O	-	-	-	69	-
COc1ccc(Cc2nc3ccc(S(=O)(=O)N4CCOCC4)cc3[nH]2)cc1	-	-	-	-	-
O=C(Cn1cnc2c(nnn2Cc2ccc(F)cc2)c1=O)N1CCN(c2ccccc2)CC1	-	-	-	-	.
CCc1cc2c(NCC(=O)O)ncnc2s1	-	-	-	-	.
CCOC(=O)c1cccc(S(=O)(=O)N(CCO)Cc2cc3cc(OC)ccc3[nH]c2=O)c1	-	-	-	56	-
O=C(Nc1cccc2c1CCCC2)c1ccc(Br)o1	-	-	-	-	-
COc1cc(CNCCSc2nnnn2C)cc(Br)c1OCc1ccccc1F	-	-	-	68	-
CN(CCCNS(=O)(=O)c1cccc2cccnc12)Cc1ccccc1	2.5	-	-	-	-
CC(C)CC(=O)CN1C(=O)C2(OCCO2)c2ccccc21	-	-	-	-	-
CCC(=O)Nc1ccc(Cl)c(NC(=O)C(C)C)c1	-	-	-	-	-
